# Reference: ChEMBL document CHEMBL1961873, “Compounds: GSK PKIS; Assays: Nanosyn kinase panel” (2012)
# Legend:
# [1] = molecular target: Serine/threonine-protein kinase 26 (Homo sapiens) (UniProt Q9P289); details: at 1 µM;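 note: mean inhibition of MST4 kinase activity, reported from the GSK PKIS inhibitor-set screening panel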
# [2] = molecular target: Serine/threonine-protein kinase PAK 1 (Homo sapiens) (UniProt Q13153); details: at 0.1 µM
# [3] = molecular target: Serine/threonine-protein kinase PAK 1 (Homo sapiens) (UniProt Q13153); details: at 1 µM
# [4] = molecular target: Serine/threonine-protein kinase PAK 2 (Homo sapiens) (UniProt Q13177); details: at 0.1 µM
# [5] = molecular target: Serine/threonine-protein kinase PAK 2 (Homo sapiens) (UniProt Q13177); details: at 1 µM
# [6] = molecular target: Serine/threonine-protein kinase PAK 3 (Homo sapiens) (UniProt O75914); details: at 0.1 µM
# [7] = molecular target: Serine/threonine-protein kinase PAK 3 (Homo sapiens) (UniProt O75914); details: at 1 µM
# [8] = molecular target: Serine/threonine-protein kinase PAK 5 (Homo sapiens) (UniProt Q9P286); details: at 0.1 µM
# [9] = molecular target: Serine/threonine-protein kinase PAK 5 (Homo sapiens) (UniProt Q9P286); details: at 1 µM
# [10] = molecular target: Serine/threonine-protein kinase PAK 6 (Homo sapiens) (UniProt Q9NQU5); details: at 0.1 µM
# [11] = molecular target: Serine/threonine-protein kinase PAK 6 (Homo sapiens) (UniProt Q9NQU5); details: at 1 µM
# [12] = tested on: Tyrosine-protein kinase ABL1 (Homo sapiens), P00519 [E255K]; details: at 0.1 µM
# [13] = tested on: Tyrosine-protein kinase ABL1 (Homo sapiens), P00519 [E255K]; details: at 1 µM
# [14] = tested on: Tyrosine-protein kinase ABL1 (Homo sapiens), P00519 [H396P]; details: at 0.1 µM
# [15] = tested on: Tyrosine-protein kinase ABL1 (Homo sapiens), P00519 [H396P]; details: at 1 µM
# [16] = tested on: Tyrosine-protein kinase ABL1 (Homo sapiens), P00519 [M351T]; details: at 0.1 µM
# [17] = tested on: Tyrosine-protein kinase ABL1 (Homo sapiens), P00519 [M351T]; details: at 1 µM
# [18] = tested on: Tyrosine-protein kinase ABL1 (Homo sapiens), P00519 [Q252H]; details: at 0.1 µM
# [19] = tested on: Tyrosine-protein kinase ABL1 (Homo sapiens), P00519 [Q252H]; details: at 1 µM
# [20] = tested on: Tyrosine-protein kinase ABL1 (Homo sapiens), P00519 [T315I]; details: at 0.1 µM
# Sequence of Serine/threonine-protein kinase 26 (Homo sapiens) (Q9P289 2-416 limits assumed): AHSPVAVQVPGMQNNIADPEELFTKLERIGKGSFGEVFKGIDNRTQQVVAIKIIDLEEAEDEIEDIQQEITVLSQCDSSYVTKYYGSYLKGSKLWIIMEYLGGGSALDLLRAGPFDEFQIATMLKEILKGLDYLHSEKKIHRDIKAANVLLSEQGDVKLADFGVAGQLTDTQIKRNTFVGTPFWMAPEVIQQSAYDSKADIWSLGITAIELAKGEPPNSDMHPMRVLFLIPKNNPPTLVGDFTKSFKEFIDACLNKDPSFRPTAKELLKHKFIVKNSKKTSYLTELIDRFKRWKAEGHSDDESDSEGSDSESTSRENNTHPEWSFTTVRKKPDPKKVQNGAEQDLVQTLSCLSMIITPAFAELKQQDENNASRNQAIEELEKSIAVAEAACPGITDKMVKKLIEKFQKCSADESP
# Sequence of Serine/threonine-protein kinase PAK 2 (Homo sapiens) (Q13177 whole entry): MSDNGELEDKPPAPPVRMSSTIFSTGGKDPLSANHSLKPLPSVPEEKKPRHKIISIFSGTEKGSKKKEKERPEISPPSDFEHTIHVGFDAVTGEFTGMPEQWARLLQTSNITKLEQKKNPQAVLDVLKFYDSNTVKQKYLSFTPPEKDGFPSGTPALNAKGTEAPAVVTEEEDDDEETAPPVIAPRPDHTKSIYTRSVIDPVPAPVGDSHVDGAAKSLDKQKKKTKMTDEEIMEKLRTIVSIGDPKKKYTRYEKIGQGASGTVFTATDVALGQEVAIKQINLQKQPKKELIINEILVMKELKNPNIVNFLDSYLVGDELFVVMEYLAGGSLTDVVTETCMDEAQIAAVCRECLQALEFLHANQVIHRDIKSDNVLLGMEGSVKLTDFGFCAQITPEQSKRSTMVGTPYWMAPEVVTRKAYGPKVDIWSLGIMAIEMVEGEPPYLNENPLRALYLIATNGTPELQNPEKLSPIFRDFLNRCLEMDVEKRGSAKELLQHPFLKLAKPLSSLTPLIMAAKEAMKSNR
# Sequence of Serine/threonine-protein kinase PAK 6 (Homo sapiens) (Q9NQU5 whole entry, looked up): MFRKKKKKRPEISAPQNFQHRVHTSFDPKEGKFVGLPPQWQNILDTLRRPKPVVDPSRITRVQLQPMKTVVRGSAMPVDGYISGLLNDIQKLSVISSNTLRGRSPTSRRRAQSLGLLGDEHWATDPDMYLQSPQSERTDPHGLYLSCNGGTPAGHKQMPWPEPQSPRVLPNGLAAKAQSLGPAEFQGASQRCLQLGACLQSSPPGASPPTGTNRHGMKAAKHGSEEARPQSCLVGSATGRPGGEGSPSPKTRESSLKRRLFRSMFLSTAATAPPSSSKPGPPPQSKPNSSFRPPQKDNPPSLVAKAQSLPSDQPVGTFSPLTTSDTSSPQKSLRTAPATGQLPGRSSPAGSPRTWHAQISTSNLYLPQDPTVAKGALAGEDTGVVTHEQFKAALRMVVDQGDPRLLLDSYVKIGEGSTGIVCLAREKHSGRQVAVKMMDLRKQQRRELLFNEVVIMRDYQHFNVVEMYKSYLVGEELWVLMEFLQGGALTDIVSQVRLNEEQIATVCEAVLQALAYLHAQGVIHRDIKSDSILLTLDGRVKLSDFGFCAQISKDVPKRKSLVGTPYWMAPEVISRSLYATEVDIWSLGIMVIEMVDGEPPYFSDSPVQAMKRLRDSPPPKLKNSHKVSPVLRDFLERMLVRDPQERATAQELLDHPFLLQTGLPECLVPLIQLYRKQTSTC
# Sequence of Serine/threonine-protein kinase PAK 3 (Homo sapiens) (O75914 whole entry, looked up): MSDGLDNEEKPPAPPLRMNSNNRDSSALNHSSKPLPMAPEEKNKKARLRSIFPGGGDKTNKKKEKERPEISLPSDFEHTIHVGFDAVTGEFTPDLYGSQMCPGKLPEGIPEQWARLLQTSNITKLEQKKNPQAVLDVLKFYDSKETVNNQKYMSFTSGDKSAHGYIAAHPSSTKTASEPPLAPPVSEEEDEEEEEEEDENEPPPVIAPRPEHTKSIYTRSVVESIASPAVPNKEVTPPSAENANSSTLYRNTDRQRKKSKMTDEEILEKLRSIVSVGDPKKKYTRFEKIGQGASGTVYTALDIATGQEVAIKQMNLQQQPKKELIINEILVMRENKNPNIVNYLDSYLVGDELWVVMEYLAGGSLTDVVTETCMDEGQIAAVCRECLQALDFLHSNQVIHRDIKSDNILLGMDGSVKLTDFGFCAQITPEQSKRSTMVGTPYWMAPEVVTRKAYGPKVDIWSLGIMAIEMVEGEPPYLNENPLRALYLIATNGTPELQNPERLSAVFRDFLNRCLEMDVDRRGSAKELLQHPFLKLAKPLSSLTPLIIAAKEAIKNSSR
# Sequence of Serine/threonine-protein kinase PAK 1 (Homo sapiens) (Q13153 whole entry): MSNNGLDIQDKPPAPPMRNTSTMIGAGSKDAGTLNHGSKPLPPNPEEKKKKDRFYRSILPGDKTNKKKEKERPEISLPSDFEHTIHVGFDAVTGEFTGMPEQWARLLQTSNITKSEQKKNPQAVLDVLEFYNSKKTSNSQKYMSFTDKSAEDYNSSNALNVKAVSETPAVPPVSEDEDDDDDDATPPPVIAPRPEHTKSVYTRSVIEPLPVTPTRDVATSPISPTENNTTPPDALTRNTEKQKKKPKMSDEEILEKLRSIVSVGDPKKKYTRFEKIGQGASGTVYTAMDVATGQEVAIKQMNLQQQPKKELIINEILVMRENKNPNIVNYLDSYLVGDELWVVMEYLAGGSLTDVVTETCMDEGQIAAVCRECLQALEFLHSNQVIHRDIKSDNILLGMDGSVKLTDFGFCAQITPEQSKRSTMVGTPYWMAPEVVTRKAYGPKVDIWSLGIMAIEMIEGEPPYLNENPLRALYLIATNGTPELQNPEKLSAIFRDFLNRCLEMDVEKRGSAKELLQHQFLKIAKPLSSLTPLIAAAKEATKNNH
# Sequence of Serine/threonine-protein kinase PAK 5 (Homo sapiens) (Q9P286 whole entry, looked up): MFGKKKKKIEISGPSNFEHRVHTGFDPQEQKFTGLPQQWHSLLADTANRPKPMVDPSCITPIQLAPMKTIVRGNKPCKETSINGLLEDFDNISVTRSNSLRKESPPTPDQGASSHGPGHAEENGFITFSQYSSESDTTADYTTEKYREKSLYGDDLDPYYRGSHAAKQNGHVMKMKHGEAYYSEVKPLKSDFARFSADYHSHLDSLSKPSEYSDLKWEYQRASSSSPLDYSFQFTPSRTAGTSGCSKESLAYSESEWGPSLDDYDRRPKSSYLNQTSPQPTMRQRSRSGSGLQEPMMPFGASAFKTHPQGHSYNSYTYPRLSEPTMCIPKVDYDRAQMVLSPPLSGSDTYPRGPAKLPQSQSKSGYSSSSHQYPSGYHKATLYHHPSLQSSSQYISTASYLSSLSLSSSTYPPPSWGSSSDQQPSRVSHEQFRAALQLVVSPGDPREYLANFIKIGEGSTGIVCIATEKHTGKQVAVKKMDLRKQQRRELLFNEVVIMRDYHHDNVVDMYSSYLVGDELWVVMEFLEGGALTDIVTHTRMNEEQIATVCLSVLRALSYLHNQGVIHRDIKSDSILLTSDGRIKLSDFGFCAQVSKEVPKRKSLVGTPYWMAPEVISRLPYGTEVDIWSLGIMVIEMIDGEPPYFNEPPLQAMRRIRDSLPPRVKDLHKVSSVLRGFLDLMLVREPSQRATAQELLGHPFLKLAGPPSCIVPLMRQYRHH
Structure (SMILES),inhibition [1] [%],inhibition [2] [%],inhibition [3] [%],inhibition [4] [%],inhibition [5] [%],inhibition [6] [%],inhibition [7] [%],inhibition [8] [%],inhibition [9] [%],inhibition [10] [%],inhibition [11] [%],inhibition [12] [%],inhibition [13] [%],inhibition [14] [%],inhibition [15] [%],inhibition [16] [%],inhibition [17] [%],inhibition [18] [%],inhibition [19] [%],inhibition [20] [%]
COc1cc(Nc2ncc3c(C)nc(-c4cccc(Oc5ccccc5)c4)n3n2)cc(OC)c1OC,-2.15,4.4,3.74,1.49,1.12,2.09,4.11,1.86,4.51,-2.06,-0.38,2.03,1.82,2.82,1.6,2.89,1.5,3.94,0.97,0.51
Fc1ccc(-c2ncn(C3CCNCC3)c2-c2ccnc(Oc3ccc(Oc4ccccc4)cc3)n2)cc1,2.78,6.63,8.97,2.19,3.52,4.8,8.51,5.41,6.5,-6.7,-1.92,1.84,2.14,2.93,3.2,-0.2,0.05,1.63,2.88,0.61
COc1ccc2ncn(-c3cc(O[C@H](C)c4ccccc4Cl)c(C(N)=O)s3)c2c1,-5.03,3.16,7.26,1.84,1.19,5.49,6.75,1.71,3.63,-3.39,1.83,1.19,2.26,3.99,9.15,0.34,5.61,2.81,4.72,0.33
CS(=O)(=O)CCNCc1ccc(-c2ccc3ncnc(Nc4ccc(OCc5ccccc5)c(Br)c4)c3c2)o1,-1.33,5.64,8.98,0.93,1.63,5.05,4.4,1.46,0.13,-8.08,-7.5,1.35,2.28,4.48,4.61,0.99,2.04,3.94,4.09,1.53
NC(=O)Cc1ccccc1Oc1nccc(-c2c(-c3ccc(F)cc3)ncn2C2CCNCC2)n1,-1.77,4.71,7.55,1.39,1.36,0.09,3.36,-1.8,-2.81,1.97,-1.76,0.8,2.45,0.08,-2.39,-1.54,-1.6,2.24,1.77,1.47
CCc1cccc(CC)c1/C=C/c1cncc(C(=O)NC)c1,-4.27,6.83,2.08,2.1,1.76,2.61,3.43,8.04,-1.06,-5.49,11.5,3.61,17.5,7.45,37.4,7.15,32.1,3.16,12.1,2.72
C#Cc1cccc(Nc2ncnc3ccc(OCCCCNCCS(C)(=O)=O)cc23)c1,-0.45,9.27,7.48,2.71,1.48,4.58,5.67,2.62,4.31,-6.04,-2.58,4.64,19.7,7.05,23,4.14,19.2,6.79,22.7,3.9
N#Cc1ccc(Oc2nccc(-c3c(-c4ccc(F)cc4)ncn3C3CCNCC3)n2)cc1,-2.91,7.47,7.87,1.65,2.68,4.55,4.04,2.41,0.4,-4.78,-7.23,2.37,3.79,3.91,5.59,2.13,4.25,4,6.46,3.62
O=C1NC(=O)C(c2cccc(Cl)c2)=C1Nc1ccc(Cl)c(C(=O)O)c1,0.53,4.41,6.62,2.04,0.87,3.53,3.74,0.06,0.5,-2.69,-4.4,1.78,3.24,2.08,6.18,2.29,5.05,2.43,4.98,1.3
COc1cccc(/C=N/Nc2ncnc3c2cnn3-c2cccc(OC)c2)c1,-1.93,7.47,6.13,1.74,1.26,2.7,4.34,1.31,-2.49,-3.17,-7.63,7.5,34.4,9.64,41.8,7.51,42,12.9,54.9,3.28
COc1cc2ncn(-c3cc(OCc4cccs4)c(C(N)=O)s3)c2cc1OC,0.69,5.82,5.75,0.62,0.03,2,4.56,8.19,8.5,6.2,11,2.64,29.8,10.9,51.6,7.47,50.4,8.78,46.3,12.2
Cc1ccc(C(=O)NC2CCC2)cc1-c1ccc(C(=O)NCC2CC2)cc1,-4.44,6.1,8.35,2.22,2.3,3.41,3.03,-0.72,-2.79,3.05,-6.65,1.89,1.67,1.26,0.31,-0.23,-0.39,0.6,1.97,0.82
COc1cccc(-n2cnc3c(N/N=C/c4ccncc4)ncnc32)c1,-2.88,2.37,1.58,-1.03,-0.99,-1.14,0.31,6.09,10.8,5.99,3.44,30.8,80.2,47.1,87.1,44.7,88.1,40.1,84.2,1.94
COc1cc2ncn(-c3cc(OCCc4ccccc4)c(C(N)=O)s3)c2cc1OC,-2.27,-1.36,5.32,0.32,-0.01,2.35,2.82,-3.93,-5.75,1.18,-0.86,-1.76,6.39,2.33,10.4,-0.05,11.6,0.95,10.7,1.49
COc1ccc2cc(-c3c(-c4ccncc4)nc(-c4ccc([S+](C)[O-])cc4C)n3C)ccc2c1 (stereo not given),3.65,-1.49,-0.86,-1.29,-1.27,-0.99,-1.45,-5.87,6.4,-2.81,1.24,-1.36,5.96,2.45,17.6,2.12,19.8,2.32,18,9.26
c1ccc(Oc2ccc(Nc3ncc(-c4ccccc4)o3)cc2)cc1,0.79,-1.14,6.59,0.5,-0.36,0.64,0.63,-0.61,2.2,-2.49,-7.12,1.57,0.84,2.43,0.51,1.56,1.33,1.3,0.81,1.59
CN(C)CCCNc1nccc(-c2c(-c3ccc(F)cc3)nn3cc(C(F)(F)F)ccc23)n1,0.55,-1.51,-0.15,1.45,1.67,1.76,2.77,0.97,1.58,2.33,-4.04,1.96,5.43,4.54,4,4.09,3.29,3.28,5.19,1.28
NC(=O)c1ccc(Oc2nccc(-c3c(-c4ccc(F)cc4)ncn3C3CCNCC3)n2)cc1,2.28,10,11,2.27,2.2,6.67,9.21,4.23,0.82,-4.02,-4.13,2.12,3.91,5.26,5.53,-1.3,-0.09,2.63,7.69,3.03
O=C(NCC1CC1)c1ccc(-c2cccc(C(=O)NC3CC3)c2)cc1,-6.13,1.6,3.71,2.76,1.58,2.9,2.97,9.42,6.07,-1.35,8.38,2.4,3.09,3.44,3.43,2.14,4.08,2.78,4.27,2.52
Cc1ccc(NC(=O)c2ccoc2)cc1-c1ccc(C(=O)NCC2CC2)cc1,-2.75,3.52,4.54,0.23,-1.68,2.22,1.14,-1.43,2.58,-5.33,-2.77,1.13,-0.37,3.08,2.07,0.71,1.82,2.29,0.64,2.05
COc1ccc(C2=C(N3CCc4ccccc43)C(=O)NC2=O)cc1,2.06,7.07,7.47,1.61,1.57,4.96,5.37,4.64,2.28,3.36,-1.91,3.46,3.94,3.85,5.26,-0.47,7.03,4.56,6.15,3.54
CN(C)CCOc1ccc(-c2cc(-c3ccc4c(c3)CCC4=NO)c(-c3ccncc3)o2)cc1,3.69,-4.98,-1.45,-1.68,-2.82,-1.69,-1.63,-8.32,-0.63,1.99,1.93,-1.95,7.95,1.96,20.9,3.15,19.9,4.54,34.5,1.35
COC(=O)Nc1nc2ccc(Sc3ccc(NC(=O)Nc4cc(C(F)(F)F)ccc4F)cc3)cc2[nH]1,-1.61,-1.15,-1.32,10.8,0.18,-0.08,0.83,6.86,-2.02,-4.57,1.21,-1.69,14.8,2.95,49.9,33.2,70.2,26.9,70.7,27.7
c1ccc(-c2n[nH]cc2-c2ccnc(-c3ccc(OCCN4CCOCC4)cc3)c2)nc1,2.93,-0.81,5.57,1.69,0.57,3.54,3.78,-6.65,4.04,7.57,3.66,9.49,47.8,19.5,70.9,22.1,69.1,11.9,51.8,1.78
CCS(=O)(=O)c1ccc(OC)c(Nc2ncc(-c3cccc(-c4ccccc4F)c3)o2)c1,-0.27,-2.19,-0.96,-1,-0.6,-0.65,-0.27,6.6,2.9,12.3,1.97,40.6,84.4,34.5,82,44.6,86.9,37.9,84.6,1.82
CN(C)c1ccc2c(c1)/C(=C/Nc1ccc(S(N)(=O)=O)cc1)C(=O)N2,20.2,4.25,2.53,-0.61,0.6,1.32,2.05,-3.51,-4.48,11.8,-1.53,2.53,12.8,2.8,14.3,3.86,15.8,4,17.8,3.12
Fc1ccc(-c2nc3n(c2-c2ccncc2)CCS3)cc1,-1.08,6.15,8.39,3.06,1.6,4.5,4.49,-6.84,-7.5,9.34,-7.43,1.52,4.79,2.85,3.2,1.2,4.76,2.91,5.38,1.83
